For one sequence, binding signal results are on record in article PMC7862700, “An all-to-all approach to the identification of sequence-specific readers for epigenetic DNA modifications on cytosine”.

What all share (test): DAPPL (digital affinity profiling via proximity ligation, sequencing); 10 mM Tris-HCl pH 7.5, 50 mM NaCl, 1 mM DTT, 4% glycerol, room temperature, 30 min; GST-TFs on glutathione beads, 16-mer random dsDNA library, 0.1% formaldehyde crosslink after washing; high values mean tight binding
One assay has as its target T1, FEV (Homo sapiens, UniProt Q99581 1-238).
T1 sequence: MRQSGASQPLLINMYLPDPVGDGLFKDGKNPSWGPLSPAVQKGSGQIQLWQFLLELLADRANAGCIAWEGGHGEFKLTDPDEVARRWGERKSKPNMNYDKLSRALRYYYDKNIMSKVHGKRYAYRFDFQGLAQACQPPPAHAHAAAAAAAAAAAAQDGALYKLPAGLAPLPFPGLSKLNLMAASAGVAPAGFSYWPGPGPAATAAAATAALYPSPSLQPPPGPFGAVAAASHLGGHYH
Particulars: protein: recombinant; tags: N-terminal GST; dsDNA, one strand shown. The essentials: (§1)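 Binding signal is given per hexamer as its read frequency for a factor divided by its frequency in the tag-only sample. GST-fused human transcription factors were expressed in yeast, captured on glutathione beads, barcoded with DNA and pooled with that sample, then incubated with 200 nmole of a 16-mer random double-stranded DNA library in Tris/NaCl/DTT/glycerol buffer for 30 min at room temperature. The pools were then washed, crosslinked, proximity-ligated, amplified by PCR and sequenced on an Illumina NextSeq500.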

The target in another assay is ETV5 (Homo sapiens, UniProt P41161 1-510). The note with it: protein: recombinant; tags: N-terminal GST; dsDNA, one strand shown. The essentials: as §1
Sequence of ETV5 (P41161 whole entry): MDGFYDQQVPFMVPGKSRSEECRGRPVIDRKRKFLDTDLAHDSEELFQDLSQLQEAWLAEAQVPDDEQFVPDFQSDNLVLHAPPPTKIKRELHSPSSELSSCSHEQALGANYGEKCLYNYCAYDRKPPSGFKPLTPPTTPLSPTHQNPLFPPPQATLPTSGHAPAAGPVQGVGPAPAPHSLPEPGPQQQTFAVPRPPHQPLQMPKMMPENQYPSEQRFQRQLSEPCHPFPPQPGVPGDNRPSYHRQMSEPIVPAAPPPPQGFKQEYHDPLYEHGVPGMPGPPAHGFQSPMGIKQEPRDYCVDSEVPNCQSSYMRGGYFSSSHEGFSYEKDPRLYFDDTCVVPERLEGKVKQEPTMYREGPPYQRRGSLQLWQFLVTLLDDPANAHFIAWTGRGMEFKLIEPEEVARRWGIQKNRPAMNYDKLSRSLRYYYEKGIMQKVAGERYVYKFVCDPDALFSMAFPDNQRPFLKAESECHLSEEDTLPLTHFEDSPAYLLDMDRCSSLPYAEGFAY
The target in a further assay is HSF1 (Homo sapiens, UniProt Q00613 1-529). The note with it: protein: recombinant; tags: N-terminal GST; chain copies: 3; dsDNA, one strand shown. The essentials:
as §1

In a further assay the target is T2, SPIC (Homo sapiens, UniProt Q8N5J4 1-248).
T2 sequence: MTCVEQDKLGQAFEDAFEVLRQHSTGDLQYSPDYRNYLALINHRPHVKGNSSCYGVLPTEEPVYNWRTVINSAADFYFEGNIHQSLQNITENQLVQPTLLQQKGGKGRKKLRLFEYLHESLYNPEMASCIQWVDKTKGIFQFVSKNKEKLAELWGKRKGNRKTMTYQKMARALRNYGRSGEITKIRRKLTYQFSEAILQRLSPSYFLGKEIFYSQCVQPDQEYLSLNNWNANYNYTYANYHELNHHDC
The note with it: protein: recombinant; tags: N-terminal GST; dsDNA, one strand shown. Put shortly:
as §1

In a further assay the target is ELF4 (Homo sapiens, UniProt Q99607 1-663). Particulars: protein: recombinant; tags: N-terminal GST; dsDNA, one strand shown. The essentials: as §1
Sequence of ELF4 (Q99607 whole entry): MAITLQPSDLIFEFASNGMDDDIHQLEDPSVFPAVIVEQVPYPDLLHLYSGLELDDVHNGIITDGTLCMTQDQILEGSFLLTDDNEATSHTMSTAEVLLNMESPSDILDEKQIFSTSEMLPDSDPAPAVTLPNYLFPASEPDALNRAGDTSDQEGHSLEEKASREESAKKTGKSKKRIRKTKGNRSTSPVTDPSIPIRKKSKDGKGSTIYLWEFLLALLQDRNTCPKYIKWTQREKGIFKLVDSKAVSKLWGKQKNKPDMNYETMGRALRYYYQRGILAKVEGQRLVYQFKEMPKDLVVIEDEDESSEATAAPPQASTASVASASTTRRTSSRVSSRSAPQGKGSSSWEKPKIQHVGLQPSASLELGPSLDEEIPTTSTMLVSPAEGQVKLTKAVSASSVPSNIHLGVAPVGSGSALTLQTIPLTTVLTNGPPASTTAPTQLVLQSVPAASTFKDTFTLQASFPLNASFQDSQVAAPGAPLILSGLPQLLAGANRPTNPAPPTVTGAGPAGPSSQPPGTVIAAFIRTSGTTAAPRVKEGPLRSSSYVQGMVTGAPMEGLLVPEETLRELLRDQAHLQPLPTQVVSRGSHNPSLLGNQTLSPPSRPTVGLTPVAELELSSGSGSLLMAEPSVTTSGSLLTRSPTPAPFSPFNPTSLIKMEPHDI
The next assay has as its target T3, ELK4 (Homo sapiens, UniProt P28324-2 1-405).
T3 sequence: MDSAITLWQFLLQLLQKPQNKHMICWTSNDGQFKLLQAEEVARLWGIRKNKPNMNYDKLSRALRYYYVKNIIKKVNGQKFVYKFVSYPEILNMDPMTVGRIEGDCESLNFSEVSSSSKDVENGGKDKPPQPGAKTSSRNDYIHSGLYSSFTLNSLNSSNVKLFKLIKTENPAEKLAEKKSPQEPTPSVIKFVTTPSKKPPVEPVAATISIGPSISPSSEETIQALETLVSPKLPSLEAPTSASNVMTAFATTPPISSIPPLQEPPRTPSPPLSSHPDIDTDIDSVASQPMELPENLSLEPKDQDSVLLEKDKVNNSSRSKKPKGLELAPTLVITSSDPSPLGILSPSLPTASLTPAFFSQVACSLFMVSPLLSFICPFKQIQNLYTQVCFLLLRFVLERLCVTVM
The note with it: protein: recombinant; tags: N-terminal GST; dsDNA, one strand shown. The essentials:
as §1

Another assay addresses T4, ETV2 (Homo sapiens, UniProt O00321 1-342).
T4 sequence: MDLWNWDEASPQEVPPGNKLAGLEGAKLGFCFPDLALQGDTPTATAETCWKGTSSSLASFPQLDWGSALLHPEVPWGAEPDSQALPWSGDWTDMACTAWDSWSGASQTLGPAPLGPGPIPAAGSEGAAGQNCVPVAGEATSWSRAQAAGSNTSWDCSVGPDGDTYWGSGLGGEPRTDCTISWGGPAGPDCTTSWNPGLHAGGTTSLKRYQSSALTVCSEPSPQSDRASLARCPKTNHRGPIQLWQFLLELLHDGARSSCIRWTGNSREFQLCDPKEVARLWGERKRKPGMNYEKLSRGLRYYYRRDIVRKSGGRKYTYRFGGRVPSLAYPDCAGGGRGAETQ
Particulars: protein: recombinant; tags: N-terminal GST; dsDNA, one strand shown. The essentials: as §1

For the next assay, the target named is T5, ELF3 (Homo sapiens, UniProt P78545 1-371).
T5 sequence: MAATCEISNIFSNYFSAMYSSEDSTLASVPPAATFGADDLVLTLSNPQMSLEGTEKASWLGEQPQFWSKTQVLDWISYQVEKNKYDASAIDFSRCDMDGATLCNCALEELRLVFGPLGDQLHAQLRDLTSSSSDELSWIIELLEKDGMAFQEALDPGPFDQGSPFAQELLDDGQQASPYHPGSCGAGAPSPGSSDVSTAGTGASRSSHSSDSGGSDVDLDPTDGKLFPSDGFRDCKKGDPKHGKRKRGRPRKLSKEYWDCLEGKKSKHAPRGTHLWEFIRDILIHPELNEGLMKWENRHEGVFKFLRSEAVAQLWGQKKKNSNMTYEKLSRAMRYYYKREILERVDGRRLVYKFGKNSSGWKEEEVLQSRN
Particulars: protein: recombinant; tags: N-terminal GST; dsDNA, one strand shown. The essentials:
as §1

A further assay addresses CRX (Homo sapiens, UniProt O43186 1-299). The note with it: protein: recombinant; tags: N-terminal GST; dsDNA, one strand shown. The essentials: as §1
The target in another assay is ETV1 (Homo sapiens, UniProt P50549 1-477). The note with it: protein: recombinant; tags: N-terminal GST; dsDNA, one strand shown. Put shortly: as §1
Sequence of ETV1 (P50549 whole entry): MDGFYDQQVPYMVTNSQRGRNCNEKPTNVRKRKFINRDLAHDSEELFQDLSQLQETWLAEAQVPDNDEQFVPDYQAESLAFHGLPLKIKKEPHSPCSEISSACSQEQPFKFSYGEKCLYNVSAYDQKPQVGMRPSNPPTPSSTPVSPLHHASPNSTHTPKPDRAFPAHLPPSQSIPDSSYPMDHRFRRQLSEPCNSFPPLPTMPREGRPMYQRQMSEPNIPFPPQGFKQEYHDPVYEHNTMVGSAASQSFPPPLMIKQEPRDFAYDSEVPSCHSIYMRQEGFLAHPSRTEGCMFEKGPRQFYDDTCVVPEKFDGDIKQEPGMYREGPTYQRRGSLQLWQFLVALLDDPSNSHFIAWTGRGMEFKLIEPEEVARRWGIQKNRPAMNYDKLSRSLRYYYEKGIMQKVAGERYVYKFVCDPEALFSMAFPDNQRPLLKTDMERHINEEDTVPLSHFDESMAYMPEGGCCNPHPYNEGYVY
Another assay deals with T6, ERF (Homo sapiens, UniProt P50548 1-548).
T6 sequence: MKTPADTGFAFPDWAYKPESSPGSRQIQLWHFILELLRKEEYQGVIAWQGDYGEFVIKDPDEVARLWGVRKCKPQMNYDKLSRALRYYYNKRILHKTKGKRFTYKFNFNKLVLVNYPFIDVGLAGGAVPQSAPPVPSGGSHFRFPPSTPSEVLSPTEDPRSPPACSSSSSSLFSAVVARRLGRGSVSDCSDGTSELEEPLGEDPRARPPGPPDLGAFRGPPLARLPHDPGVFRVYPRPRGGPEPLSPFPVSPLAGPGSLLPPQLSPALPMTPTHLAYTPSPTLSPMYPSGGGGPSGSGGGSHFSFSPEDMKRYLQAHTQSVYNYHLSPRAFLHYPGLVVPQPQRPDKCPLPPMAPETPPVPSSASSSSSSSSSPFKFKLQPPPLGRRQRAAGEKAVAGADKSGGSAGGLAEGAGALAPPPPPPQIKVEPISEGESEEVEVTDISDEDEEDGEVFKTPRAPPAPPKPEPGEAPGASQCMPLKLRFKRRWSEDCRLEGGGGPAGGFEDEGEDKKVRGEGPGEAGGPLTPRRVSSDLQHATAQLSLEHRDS
The note with it: protein: recombinant; tags: N-terminal GST; dsDNA, one strand shown. The essentials: as §1

The next assay addresses T7, ETV3L (Homo sapiens, UniProt Q6ZN32 1-361).
T7 sequence: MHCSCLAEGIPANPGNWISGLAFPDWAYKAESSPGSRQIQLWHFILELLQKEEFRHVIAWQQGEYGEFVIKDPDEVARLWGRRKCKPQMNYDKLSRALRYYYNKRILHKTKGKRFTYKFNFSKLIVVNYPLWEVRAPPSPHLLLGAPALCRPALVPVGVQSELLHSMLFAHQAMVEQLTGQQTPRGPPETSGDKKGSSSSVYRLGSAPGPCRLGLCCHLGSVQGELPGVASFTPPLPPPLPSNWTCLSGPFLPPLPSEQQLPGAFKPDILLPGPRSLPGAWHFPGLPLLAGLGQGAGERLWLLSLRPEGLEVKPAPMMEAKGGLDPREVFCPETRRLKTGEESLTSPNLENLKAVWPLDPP
Particulars: protein: recombinant; tags: N-terminal GST; dsDNA, one strand shown. Put shortly:
as §1

For another assay, the target named is T8, ETS2 (Homo sapiens, UniProt P15036 1-469).
T8 sequence: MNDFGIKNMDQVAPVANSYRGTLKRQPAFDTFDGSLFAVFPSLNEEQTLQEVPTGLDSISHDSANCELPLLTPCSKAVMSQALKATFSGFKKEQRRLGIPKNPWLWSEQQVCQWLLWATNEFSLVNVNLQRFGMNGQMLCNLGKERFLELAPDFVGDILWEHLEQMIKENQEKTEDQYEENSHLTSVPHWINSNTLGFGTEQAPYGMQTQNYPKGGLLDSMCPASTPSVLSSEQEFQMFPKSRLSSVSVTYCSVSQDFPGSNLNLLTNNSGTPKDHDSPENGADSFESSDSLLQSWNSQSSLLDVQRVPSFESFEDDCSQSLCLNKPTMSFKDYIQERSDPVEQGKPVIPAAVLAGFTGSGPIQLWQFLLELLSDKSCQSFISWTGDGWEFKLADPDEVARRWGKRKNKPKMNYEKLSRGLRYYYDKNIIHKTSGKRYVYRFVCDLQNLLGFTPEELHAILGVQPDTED
The note with it: protein: recombinant; tags: N-terminal GST; dsDNA, one strand shown. Put shortly: as §1

The target in another assay is T9, SPDEF (Homo sapiens, UniProt O95238 1-335).
T9 sequence: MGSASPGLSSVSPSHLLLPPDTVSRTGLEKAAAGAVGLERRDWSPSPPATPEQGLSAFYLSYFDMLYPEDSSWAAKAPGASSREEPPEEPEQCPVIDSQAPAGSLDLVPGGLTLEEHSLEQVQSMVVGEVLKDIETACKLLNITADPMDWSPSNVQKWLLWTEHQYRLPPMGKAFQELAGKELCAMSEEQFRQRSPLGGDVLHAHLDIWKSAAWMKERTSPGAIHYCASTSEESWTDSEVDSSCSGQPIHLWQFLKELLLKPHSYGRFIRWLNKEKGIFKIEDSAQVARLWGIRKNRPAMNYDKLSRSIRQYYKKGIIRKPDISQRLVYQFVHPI
The note with it: protein: recombinant; tags: N-terminal GST; dsDNA, one strand shown. The essentials:
as §1

A further assay has as its target T10, ETV7 (Homo sapiens, UniProt Q9Y603 1-341).
T10 sequence: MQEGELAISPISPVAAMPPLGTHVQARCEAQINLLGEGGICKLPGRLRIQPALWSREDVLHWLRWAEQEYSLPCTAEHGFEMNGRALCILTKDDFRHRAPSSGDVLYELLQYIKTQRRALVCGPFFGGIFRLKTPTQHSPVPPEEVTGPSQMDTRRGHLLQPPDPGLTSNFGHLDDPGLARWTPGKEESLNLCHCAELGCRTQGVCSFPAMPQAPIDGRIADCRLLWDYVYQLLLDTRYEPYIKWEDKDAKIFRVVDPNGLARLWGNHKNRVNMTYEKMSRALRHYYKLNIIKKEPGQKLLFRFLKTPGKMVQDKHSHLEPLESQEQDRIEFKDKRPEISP
Particulars: protein: recombinant; tags: N-terminal GST; dsDNA, one strand shown. The essentials: as §1

A further assay deals with T11, ELF5 (Homo sapiens, UniProt Q9UKW6-2 1-255).
T11 sequence: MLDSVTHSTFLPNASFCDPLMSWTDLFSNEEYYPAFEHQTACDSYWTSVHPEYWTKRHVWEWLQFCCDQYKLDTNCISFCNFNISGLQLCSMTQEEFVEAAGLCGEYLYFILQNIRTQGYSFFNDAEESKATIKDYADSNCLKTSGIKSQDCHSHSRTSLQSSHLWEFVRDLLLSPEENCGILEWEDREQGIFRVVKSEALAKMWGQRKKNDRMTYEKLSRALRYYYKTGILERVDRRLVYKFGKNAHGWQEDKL
Particulars: protein: recombinant; tags: N-terminal GST; dsDNA, one strand shown. The essentials: as §1

For a further assay, the target named is T12, ETV3 (Homo sapiens, UniProt P41162-2 1-143).
T12 sequence: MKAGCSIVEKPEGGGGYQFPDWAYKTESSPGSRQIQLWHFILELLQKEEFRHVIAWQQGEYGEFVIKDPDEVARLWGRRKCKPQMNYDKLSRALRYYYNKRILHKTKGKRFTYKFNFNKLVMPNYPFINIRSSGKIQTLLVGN
Particulars: protein: recombinant; tags: N-terminal GST; dsDNA, one strand shown. Put shortly:
as §1

For another assay, the target named is ETV6 (Homo sapiens, UniProt P41212 1-452). Particulars: protein: recombinant; tags: N-terminal GST; dsDNA, one strand shown. The essentials:
as §1

Sequence of ETV6 (P41212 whole entry): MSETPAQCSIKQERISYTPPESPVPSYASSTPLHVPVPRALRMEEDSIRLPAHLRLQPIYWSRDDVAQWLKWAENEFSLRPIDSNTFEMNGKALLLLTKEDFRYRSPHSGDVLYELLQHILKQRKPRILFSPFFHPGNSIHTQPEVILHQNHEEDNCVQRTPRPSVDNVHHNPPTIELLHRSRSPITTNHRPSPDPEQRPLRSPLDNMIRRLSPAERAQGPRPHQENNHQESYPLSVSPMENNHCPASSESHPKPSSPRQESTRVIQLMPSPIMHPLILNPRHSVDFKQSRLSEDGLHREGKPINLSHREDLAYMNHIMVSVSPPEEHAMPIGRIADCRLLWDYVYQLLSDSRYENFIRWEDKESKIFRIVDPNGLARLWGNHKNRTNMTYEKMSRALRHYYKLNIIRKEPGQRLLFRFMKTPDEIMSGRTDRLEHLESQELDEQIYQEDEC
Sequence of CRX (O43186 whole entry): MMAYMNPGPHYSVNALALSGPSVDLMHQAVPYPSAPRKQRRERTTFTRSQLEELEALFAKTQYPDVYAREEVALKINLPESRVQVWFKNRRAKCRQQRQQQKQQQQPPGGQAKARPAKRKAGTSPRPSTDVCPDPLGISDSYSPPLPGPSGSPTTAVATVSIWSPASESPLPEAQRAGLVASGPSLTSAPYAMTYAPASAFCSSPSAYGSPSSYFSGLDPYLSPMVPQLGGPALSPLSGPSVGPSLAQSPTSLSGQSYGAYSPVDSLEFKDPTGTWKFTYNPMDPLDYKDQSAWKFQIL
Sequence of HSF1 (Q00613 whole entry): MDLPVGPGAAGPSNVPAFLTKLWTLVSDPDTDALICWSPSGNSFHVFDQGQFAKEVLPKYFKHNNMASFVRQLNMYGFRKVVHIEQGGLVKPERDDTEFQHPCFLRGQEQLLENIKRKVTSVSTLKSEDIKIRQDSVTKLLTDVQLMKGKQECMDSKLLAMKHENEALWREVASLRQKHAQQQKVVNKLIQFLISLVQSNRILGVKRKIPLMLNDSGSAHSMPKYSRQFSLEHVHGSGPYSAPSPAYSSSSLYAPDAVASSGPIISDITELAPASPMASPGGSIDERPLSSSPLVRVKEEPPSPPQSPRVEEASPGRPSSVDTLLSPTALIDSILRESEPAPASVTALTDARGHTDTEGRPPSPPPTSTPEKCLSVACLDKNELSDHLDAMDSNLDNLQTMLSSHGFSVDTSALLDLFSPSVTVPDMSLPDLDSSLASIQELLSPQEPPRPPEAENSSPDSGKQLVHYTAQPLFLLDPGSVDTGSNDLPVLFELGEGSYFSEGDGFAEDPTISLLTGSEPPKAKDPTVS

On to CTCCCG, for which the binding signal with FEV was 1.61 fold enrichment (6-mer frequency, TF over GST control); in the assay with ETV5 it was 1.59 fold enrichment (6-mer frequency, TF over GST control); with HSF1, 1.5 fold enrichment (6-mer frequency, TF over GST control); in the assay with SPIC it was 1.77 fold enrichment (6-mer frequency, TF over GST control); in the assay with ELF4, 1.68 fold enrichment (6-mer frequency, TF over GST control); with ELK4 it was 1.46 fold enrichment (6-mer frequency, TF over GST control). In addition, the binding signal with ETV2 was 1.25 fold enrichment (6-mer frequency, TF over GST control); with ELF3 it was 1.69 fold enrichment (6-mer frequency, TF over GST control); with CRX, 1.27 fold enrichment (6-mer frequency, TF over GST control); with ETV1 it was 1.5 fold enrichment (6-mer frequency, TF over GST control); with ERF, 1.42 fold enrichment (6-mer frequency, TF over GST control); in the assay with ETV3L, 1.43 fold enrichment (6-mer frequency, TF over GST control). Also, the binding signal with ETS2 is 1.52 fold enrichment (6-mer frequency, TF over GST control); in the assay with SPDEF, 1.65 fold enrichment (6-mer frequency, TF over GST control); with ETV7, 1.73 fold enrichment (6-mer frequency, TF over GST control); with ELF5 it was 1.74 fold enrichment (6-mer frequency, TF over GST control); with ETV3, 1.53 fold enrichment (6-mer frequency, TF over GST control); with ETV6, 1.57 fold enrichment (6-mer frequency, TF over GST control).
